# Hits are enriched below; roughly 4% of the tested compounds scored in any of these assays.
# NALP3 yeast inh = blocks the NALP3 inflammasome reconstituted in yeast; Yeast reconstituted NLRP3/ASC/caspase-1, beta-gal luminescence, 24 h; 0.39% of 330,000 active; inhibition, % at 10 µM;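 active means inhibition of 50% or more; inactive means inhibition below 50%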
# TIM10 inh = TIM10 yeast growth inhibition; S. cerevisiae TIM10 strain growth, BacTiter-Glo luminescence, 24 h; inhibition, % at 10 µM; 1.4% of 330,000 active;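 active means inhibition of 40% or more at the single tested concentration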;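 further: wild-type TIM10 isogenic control strain grown at permissive 25 °C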
# tim23-1 inh = growth inhibitors of tim23-1 mutant yeast; inhibition, % at 20 µM; AID 463212; 1.3% of 330,000 active; S. cerevisiae tim23-1 growth, BacTiter-Glo luminescence, 24 h;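 active means growth inhibition of the mutant yeast at or above 50%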;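 further: temperature-sensitive mutant grown at 25 °C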
# tim10-1 inh = tim10-1 yeast growth inhibition. S. cerevisiae tim10-1 ts strain growth, BacTiter-Glo, 24 h. inhibition, % at 20 µM. 2.2% of 330,000 active. AID 463190;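 active means inhibition of at least 40%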;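 further: mutant grown at 25 °C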
# NALP1 yeast inh = NALP1 inhibition; inhibition, % at 10 µM; S. cerevisiae NALP1/ASC/caspase-1 growth, X-gal OD620, 72 h; AID 2071; 0.61% of 280,000 active; in the data active means inhibition mostly above about 24%, no sharp cut-off; inactive means mostly below about 32%
# tim10-1 conf = confirmation of tim10-1 mutant yeast growth inhibitors; AID 463213; shares compounds with tim10-1 inh; inhibition, % at 20 µM; S. cerevisiae tim10-1 ts strain growth, BacTiter-Glo, 24 h; 56% of 7,400 active;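 active means inhibition of yeast growth at or above a set limit in either of two repeat tests at 20 µM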;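 further: tim10-1 mutant grown at permissive 25 °C to find synthetic lethal compounds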
# tim10 confirm = confirmation of TIM10 yeast growth inhibitors; shares compounds with TIM10 inh; S. cerevisiae tim10 strain growth, BacTiter-Glo luminescence, 24 h; inhibition, % at 10 µM; 63% of 4,600 active; AID 463215;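 active means inhibition of yeast growth at or above a set limit in either of two replicates at 10 µM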; further: this counterscreen used the strain with wild-type TIM10
# tim23-1 conf = tim23-1 yeast growth inhibition, confirmed; inhibition, % at 20 µM; S. cerevisiae tim23-1 growth, BacTiter-Glo luminescence, 24 h; shares compounds with tim23-1 inh; AID 463218; 83% of 4,400 active;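 active means inhibition above about 39% in either of two replicate wells at 20 µM, limit read from the data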;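 further: temperature-sensitive tim23-1 mutant grown at 25 °C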
# A number is an active result; n = inactive; x = no result shown.
SMILES,NALP3 yeast inh,TIM10 inh,tim23-1 inh,tim10-1 inh,NALP1 yeast inh,tim10-1 conf,tim10 confirm,tim23-1 conf
CC(C)(C)C1CCC(=NNC(=O)C(=O)NCc2cccnc2)CC1 (stereo not drawn),n,n,n,n,n,x,x,x
COC(=O)C1=C(C)N(Cc2ccco2)C(=O)/C1=C\c1ccc([N+](=O)[O-])cc1,n,66,64,62,n,77,74,57
CC(C)c1ccc(NC(=O)/C(C#N)=C/c2ccncc2)cc1,n,n,77.7,54.4,n,n,x,55.1
CCOC(=O)CSC1=NC(=O)/C(=C/c2ccc(Br)cc2)S1,n,60.8,60.7,48.5,n,62.1,52.1,69.7
NC(=O)c1ccc[n+]([C@H]2O[C@@H](COP(=O)([O-])OP(=O)(O)OC[C@H]3O[C@@H](n4cnc5c(N)ncnc54)[C@H](O)[C@@H]3O)[C@H](O)[C@@H]2O)c1,n,58.5,70.5,77.8,x,75.2,45.0,78.3
Cc1nn(-c2cccc(C(F)(F)F)c2)c(Cl)c1/C=N/Nc1cccc(C(=O)O)c1,x,x,x,x,n,x,x,x
Cc1nn(C)c(C(=O)Sc2cccc(Cl)c2)c1[N+](=O)[O-],n,n,61,47,x,65,x,84
COC(=O)Cc1c(C)[nH]n(-c2cc(Cl)cc(Cl)c2)c1=O,n,n,70.0,45.0,n,37.2,x,63.1
CCOC(=O)C1=C(C)N=c2s/c(=C/c3ccc(OCC(=O)O)c(OC)c3)c(=O)n2C1c1ccc(Cl)cc1 (stereo not drawn),n,n,50,56,x,46,x,53
CCOc1ccc(NC(=S)NC23CC4CC(CC(C4)C2)C3)cc1,n,n,n,n,n,x,x,x
CCCC(=O)Nc1ccc(-c2nc3cc(C)ccc3o2)cc1,n,55,n,44,n,32,52,x
O=C(NCC1CCCO1)c1c(O)nc2sccn2c1=O (stereo not drawn),n,n,n,n,x,x,x,x
CC(=O)Nc1ccc(OCC(=O)N2CCC(Cc3ccccc3)CC2)cc1,n,n,n,n,n,x,x,x
c1csc(CNc2nc(-c3cccs3)nc3ccccc23)c1,n,41.9,57.3,51.3,n,43.7,n,52.0
c1ccc(-c2nc3nonc3nc2-c2ccccc2)cc1,n,64,61,80,n,72,57,84
CCn1c(=O)c2sccc2n(Cc2ccc(C)cc2)c1=O,n,n,n,n,n,x,x,x
CCN=c1scc(-c2ccc3c(c2)NC(=O)CO3)n1N=C1CCCC1,n,n,n,n,n,x,x,x
COc1ccc2noc3c2c1C(=O)c1ccccc1-3,n,n,69,61,x,71,x,72
CCCCNc1c(-c2ccc(SC(C)CC)cc2)nc2ccccn12 (stereo not drawn),n,45.0,58.7,47.9,x,54.8,34.5,63.3
Cc1noc2ncnc(Sc3ccc(Br)cc3)c12,n,n,65,54,n,74,x,68
CN(Cc1ccc(Cl)c(Cl)c1)C(=O)C1CSC2(C)CCC(=O)N12 (stereo not drawn),n,n,n,n,x,x,x,x
COc1cc(Br)cc(CNc2ccc(F)c([N+](=O)[O-])c2)c1O,n,43.6,53.9,55.0,n,33.2,39.7,55.8
COc1ccc2cc3cc(C(=O)Nc4ccc5c(c4)OCO5)oc3nc2c1,n,n,n,n,n,x,x,x
COc1ccccc1OCc1cc(C(=O)N2CCN(C)C(c3ccccc3)C2)no1 (stereo not drawn),n,n,54.9,52.3,n,n,x,n
O=C(C[C@H]1C[C@H](C(=O)N2CCCCC2)[C@@]2(CCc3ccccc3)c3[nH]c4ccc(Cl)cc4c3CCN2C1=O)NCCN1CCOCC1,x,n,n,n,x,x,x,x
SMILES,NALP3 yeast inh,TIM10 inh,tim23-1 inh,tim10-1 inh,NALP1 yeast inh,tim10-1 conf,tim10 confirm,tim23-1 conf
COc1ccc(-[n+]2c(C)cc(/C=C3\Sc4ccccc4N3C)cc2C)cc1,n,66,82,77,28,76,67,84
CCc1[nH]nc2c1C(c1ccc(Br)s1)C(C#N)=C(N)O2 (stereo not drawn),n,74.7,82.2,85.5,n,82.9,n,79.9
Cc1ccccc1NC(=O)c1cccc(C(=O)Nc2ccccc2C)n1,n,n,n,n,n,x,x,x
CC(=O)n1nc(-c2ccccc2)nc1NCc1ccc(N(C)C)cc1,n,n,n,n,n,x,x,x
CCn1c(O)c(C2=c3ccccc3=NC2=O)c2cc(Br)ccc21,n,60,75,61,n,51,68,69
CC1CCCC(NC(=O)COC(=O)c2ccc(Cl)nc2)C1C (stereo not drawn),n,n,n,n,x,x,x,x
